# Reference: the supplement of paper PMC8728848
# Only a selection was taken, and the strongest signals are over-represented in it overall.
# B1: CvGal2 (Crassostrea virginica) (protein)
# chain: MGSSHHHHHHSSGLVPRGSHMRIREAGKRKDTTKVYQIPDGLFPGQQVMLRGRVPWGSKSFSINFSATPRMGEGDILFHLNPRPSEGVCIRNALLNGSWGAEEKWQPYFPFDDGRSFSVKIEVTNDAFRTFVNGRPFVDFLHRTDFRAGKYLTLREGAEYYDVIFQSKPNIPLTTAIHNGMRIGKTIRIRGMCTAQDGFAINFNDNRNNIYFHFNARPAQRTVVRNSYFGSWGNEETAISKEFPFYPFLYFYASFVCMEDKFAVYVNDEHFIDFAHRGNPNNISVLQIKGSVNVLDTECLEPMGEDAMTEVDSGLENGDLFVLNGLMTERGKTFAVNFLNGFTENDDIALHFNPRKSTGEVVLNSRYGGAWQSEEKVALPGVFWSNRPLQVKVETKRNKFKIYVNGVDLAKYKIRGNVEDVHAVQVKGDVFLLETLLLKRLMKPVWERLTGGIRPGTWVTLQGTPKKNWQQFVVNFALDDTLDGDIAFHFNVRRGARQVVRNHRQSGAWGREETVTPFFAFDSEATFEIVFFVKEEKFLIYFNGKLFFEFVHRVPVERITHIYMDGDCNFYEPEVVI
# Legend:
# Experiment in all cases: glycan array binding signal (z-score within array); higher = stronger binding
# Details in all cases: glycan notation: IUPAC condensed, linker removed
# [1] = molecular target: GlcNAc(b1-2)[GlcNAc(b1-4)]Man(a1-3)[GlcNAc(b1-4)][GlcNAc(b1-2)[GlcNAc(b1-6)]Man(a1-6)]Man(b1-4)GlcNAc(b1-4)[Fuc(a1-6)]GlcNAc
# Procedure, shortened: (§1)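 The binding signal is a Z-score computed within each array. Data were drawn from 3228 arrays in the Consortium for Functional Glycomics database, restricted to those with a known protein sequence. Scores were averaged over arrays of the same protein sequence at different concentrations or buffers, and over linkers, and negative values can be taken as non-binding.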
# [2] = molecular target: GlcNAc(b1-2)[GlcNAc(b1-6)]Man(a1-6)[GlcNAc(b1-2)Man(a1-3)]Man(b1-4)GlcNAc(b1-4)GlcNAc
# Procedure, shortened: as §1
# [3] = molecular target: GlcNAc(b1-3)Gal(b1-3)GalNAc
# Procedure, shortened: as §1
# [4] = molecular target: GlcNAc(b1-3)Gal(b1-4)GlcNAc(b1-3)Gal(b1-4)GlcNAc(b1-3)Gal(b1-4)GlcNAc(b1-3)Gal(b1-4)GlcNAc(b1-2)Man(a1-3)[GlcNAc(b1-3)Gal(b1-4)GlcNAc(b1-3)Gal(b1-4)GlcNAc(b1-3)Gal(b1-4)GlcNAc(b1-3)Gal(b1-4)GlcNAc(b1-2)Man(a1-6)]Man(b1-4)GlcNAc(b1-4)[Fuc(a1-6)]GlcNAc
# Procedure, shortened: as §1
# [5] = molecular target: GlcNAc(b1-3)Gal(b1-4)GlcNAc(b1-3)Gal(b1-4)GlcNAc(b1-3)Gal(b1-4)GlcNAc(b1-3)Gal(b1-4)GlcNAc(b1-2)[GlcNAc(b1-3)Gal(b1-4)GlcNAc(b1-3)Gal(b1-4)GlcNAc(b1-3)Gal(b1-4)GlcNAc(b1-3)Gal(b1-4)GlcNAc(b1-6)]Man(a1-6)[GlcNAc(b1-3)Gal(b1-4)GlcNAc(b1-3)Gal(b1-4)GlcNAc(b1-3)Gal(b1-4)GlcNAc(b1-3)Gal(b1-4)GlcNAc(b1-2)Man(a1-3)]Man(b1-4)GlcNAc(b1-4)[Fuc(a1-6)]GlcNAc
# Procedure, shortened: as §1
# [6] = molecular target: GlcNAc(b1-3)Gal(b1-4)GlcNAc(b1-6)[GlcNAc(b1-3)]Gal(b1-4)GlcNAc
# Procedure, shortened: as §1
# [7] = molecular target: GlcNAc(b1-3)Man
# Procedure, shortened: as §1
# [8] = molecular target: GlcNAc(b1-4)GlcNAc(b1-4)GlcNAc(b1-4)GlcNAc(b1-4)GlcNAc(b1-4)GlcNAc
# Procedure, shortened: as §1
# [9] = molecular target: GlcNAc6S(b1-3)Gal(b1-4)GlcNAc
# Procedure, shortened: as §1
# [10] = molecular target: Kdn(a2-6)Gal(b1-4)GlcNAc
# Procedure, shortened: as §1
# [11] = molecular target: Man(a1-3)[Man(a1-6)]Man(a1-6)[Man(a1-3)]Man
# Procedure, shortened: as §1
# [12] = molecular target: Man(b1-4)GlcNAc
# Procedure, shortened: as §1
# [13] = molecular target: Neu5Ac(a2-3)Gal(b1-3)GalNAc(b1-4)[Neu5Ac(a2-3)]Gal(b1-4)Glc
# Procedure, shortened: as §1
# [14] = molecular target: Neu5Ac(a2-3)Gal(b1-3)GlcNAc(b1-2)Man(a1-3)[Neu5Ac(a2-3)Gal(b1-3)GlcNAc(b1-2)Man(a1-6)]Man(b1-4)GlcNAc(b1-4)GlcNAc
# Procedure, shortened: as §1
# [15] = molecular target: Neu5Ac(a2-3)Gal(b1-4)GlcNAc(b1-2)[Neu5Ac(a2-3)Gal(b1-4)GlcNAc(b1-6)]Man(a1-6)[Neu5Ac(a2-3)Gal(b1-4)GlcNAc(b1-2)Man(a1-3)]Man(b1-4)GlcNAc(b1-4)GlcNAc
# Procedure, shortened: as §1
# [16] = molecular target: Neu5Ac(a2-3)Gal(b1-4)GlcNAc(b1-3)Gal(b1-4)GlcNAc(b1-3)Gal(b1-4)GlcNAc
# Procedure, shortened: as §1
# [17] = molecular target: Neu5Ac(a2-3)Gal(b1-4)GlcNAc(b1-3)Gal(b1-4)GlcNAc(b1-3)[Neu5Ac(a2-3)Gal(b1-4)GlcNAc(b1-3)Gal(b1-4)GlcNAc(b1-6)]GalNAc
# Procedure, shortened: as §1
# [18] = molecular target: Neu5Ac(a2-3)Gal(b1-4)GlcNAc(b1-6)GalNAc
# Procedure, shortened: as §1
# [19] = molecular target: Neu5Ac(a2-6)Gal(b1-4)GlcNAc(b1-2)Man(a1-3)[Neu5Ac(a2-6)Gal(b1-4)GlcNAc(b1-2)Man(a1-6)]Man(b1-4)GlcNAc(b1-4)GlcNAc
# Procedure, shortened: as §1
# [20] = molecular target: Neu5Ac(a2-6)Gal(b1-4)GlcNAc(b1-2)[Neu5Ac(a2-6)Gal(b1-4)GlcNAc(b1-4)]Man(a1-3)[GlcNAc(b1-4)][Neu5Ac(a2-6)Gal(b1-4)GlcNAc(b1-2)[Neu5Ac(a2-6)Gal(b1-4)GlcNAc(b1-6)]Man(a1-6)]Man(b1-4)GlcNAc(b1-4)GlcNAc
# Procedure, shortened: as §1
# [21] = molecular target: Neu5Ac(a2-6)Gal(b1-4)GlcNAc(b1-6)GalNAc
# Procedure, shortened: as §1
# [22] = molecular target: Neu5Ac(a2-6)Gal(b1-4)GlcNAc(b1-6)[Gal(b1-3)GlcNAc(b1-3)]Gal(b1-4)Glc
# Procedure, shortened: as §1
# [23] = molecular target: Neu5Ac(a2-6)GalNAc(b1-4)GlcNAc6S
# Procedure, shortened: as §1
# [24] = molecular target: Neu5Ac(a2-8)Neu5Ac(a2-8)Neu5Ac
# Procedure, shortened: as §1
# [25] = molecular target: Neu5Gc(a2-3)Gal(b1-3)[Fuc(a1-4)]GlcNAc
# Procedure, shortened: as §1
# [26] = molecular target: Neu5Gc(b2-6)Gal(b1-4)GlcNAc
# Procedure, shortened: as §1
binder,measurement,setting,value
B1,glycan array binding signal (z-score),[1],-0.32
same,glycan array binding signal (z-score),[2],-0.338
same,glycan array binding signal (z-score),[3],-0.316
same,glycan array binding signal (z-score),[4],-0.163
same,glycan array binding signal (z-score),[5],0.428
same,glycan array binding signal (z-score),[6],-0.345
same,glycan array binding signal (z-score),[7],-0.33
same,glycan array binding signal (z-score),[8],-0.345
same,glycan array binding signal (z-score),[9],-0.328
same,glycan array binding signal (z-score),[10],-0.329
same,glycan array binding signal (z-score),[11],-0.325
same,glycan array binding signal (z-score),[12],-0.333
same,glycan array binding signal (z-score),[13],-0.328
same,glycan array binding signal (z-score),[14],-0.338
same,glycan array binding signal (z-score),[15],-0.325
same,glycan array binding signal (z-score),[16],-0.337
same,glycan array binding signal (z-score),[17],-0.323
same,glycan array binding signal (z-score),[18],-0.339
same,glycan array binding signal (z-score),[19],-0.305
same,glycan array binding signal (z-score),[20],-0.336
same,glycan array binding signal (z-score),[21],-0.339
same,glycan array binding signal (z-score),[22],-0.133
same,glycan array binding signal (z-score),[23],-0.331
same,glycan array binding signal (z-score),[24],-0.335
same,glycan array binding signal (z-score),[25],-0.338
same,glycan array binding signal (z-score),[26],-0.336
